Screens: PubChem BioAssay, National Center for Advancing Translational Sciences (NCATS)
DT40 TDP1 no CPT = qHTS for Inhibitors of human tyrosyl-DNA phosphodiesterase 1 (TDP1): qHTS in cells in absence of CPT; DT40 Tdp1-/- hTDP1 cells, no CPT, ATP luminescence, 48 h; Potency, µM (highest dose often 46.2 µM), inactives show top-dose activity change, negative = growth inhibition, usual class: inhibitors; 420,000 tested, 15% active; further: potency means the concentration at half of the fitted maximal effect; nearly all actives have a fitted effect of over 55% in size
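Chicken DT40 Tdp1-/- cells stably complemented with human TDP1 were seeded at 400 cells/well with DMSO in place of 20 nM camptothecin. After compound pinning, cells grew at least 48 hr at 37 °C; viability read by CellTiter-Glo luminescence.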
TDP1 cell CPT = growth inhibition of DT40 Tdp1-/-;hTDP1 cells with camptothecin (screen for TDP1 inhibitors) | chicken DT40 Tdp1-/-;hTDP1 cells + 20 nM CPT, ATP luminescence, 48 h | Potency, µM (highest dose often 46.2 µM), for the others: top-dose activity change, negative = growth inhibition, most hits filed as inhibitors | 420,000 tested, 12% active; further: potency means the concentration at half of the fitted maximal effect; nearly all actives have a fitted effect of over 55% in size
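Cell growth measured by CellTiter-Glo luminescence after a minimum 48 h, 37 C compound exposure with 20 nM CPT in Tdp1-knockout DT40 cells stably expressing hTDP1, seeded 400/well; qHTS titration format.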
IL-1B inflam inh = blocks inflammasome-driven IL-1 beta release; THP-1 LPS/ATP IL-1B secretion, AlphaLISA, 16 h; hits give low values; 360,000 tested, 4.7% active; AID 743279; activity change, % at 57.5 µM; in the data active means activity change below about -50%; inconclusive means mostly about -30% to -49%
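Secreted IL-1B measured by AlphaLISA bead assay after 16 h compound exposure of THP-1 cells; compounds (final up to 57.5 uM) added 1 h before LPS (250 ng/mL) and ATP (1.25 mM) stimulation; lower signal means less secretion.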
HT1080NT lethal = kills 2HG-producing HT-1080-NT fibrosarcoma cells | Potency, µM (titrated, usually from 46.1 µM), for the others: top-dose activity, negative = less viability, most hits filed as cytotoxic | HT-1080-NT fibrosarcoma viability, CellTiter-Glo ATP luminescence, 48 h | 360,000 tested, 1.6% active;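 further: NT is the 2HG producing partner of a matched IDH1 knockdown line; potency means the concentration at half of the fitted maximal effect; 0% = DMSO-treated cells and -100% = media-only wells without cells; nearly all actives have a fitted effect of over 55% in size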
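Viability by CellTiter-Glo luminescence after 48 h compound exposure at 37C of HT-1080-NT cells (750/well, RPMI, 5% FBS). % activity scaled between DMSO wells and medium-only wells, then curve-fitted and categorized by curve class.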
HT1080 IDH1KD tx = HT-1080 IDH1 knockdown cell toxicity (counter line); HT-1080 IDH1 knockdown viability, ATP luminescence, 48 h; Potency, µM (doses to about 46.1 µM), without a hit: top-dose activity, negative = toxicity, most hits filed as cytotoxic; 360,000 tested, 2% active;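 further: potency means the concentration at half of the fitted maximal effect; 0% = DMSO wells and -100% = cell-free medium wells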
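Cytotoxicity counter-line: IDH1KD HT-1080, 48 h, CellTiter-Glo. Curves classed by r2, magnitude and activity.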
ELG1 repair inh = inhibitors of ELG1-dependent DNA repair in HEK293T cells; HEK293T ELG1-luciferase reporter, luminescence, 16 h; DNA damage induced by 5-fluorouridine; 330,000 tested, 2.3% active; AID 504467; Potency, µM (series often up to 46.1 µM), inactives show at the highest dose activity change, negative = inhibition, usual class: inhibitors; further: potency means the concentration at half of the fitted maximal effect; nearly all actives have a fitted effect of over 55% in size
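Cells (2,000 per well) received 5-fluorouridine plus test compound or DMSO and were incubated 16 hr at 37 °C, 5% CO2. Luciferase activity was read by luminescence 30 min after ONE-Glo addition; signal suppression marked inhibition of damage-induced ELG1 function.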
Numbers without * were called inactive; ? = inconclusive; . = no result shown. Most compounds without a hit are left out; they make up all but 19% or so of the library. Unless noted, the call rests on the fitted dose curve; in most records, active means well fitted curve in the direction sought with a large enough effect; inconclusive means small, poorly fitted or top-dose-only effect, or another doubt; inactive means no such curve, though single readings can be large; an effect the other way counts as inactive or inconclusive. Unless noted, on the % scale 0 is the no-effect control and ±100 the full control effect.

SMILES	DT40 TDP1 no CPT	TDP1 cell CPT	IL-1B inflam inh	HT1080NT lethal	HT1080 IDH1KD tx	ELG1 repair inh
C=CCn1c(N)c(C(=O)NCc2ccco2)sc1=S	-1%	1%	?	9%	15%	4%
CN(CCCNC(=O)c1cc2c(Cl)nc3ccccc3c2s1)Cc1ccccc1	21µM*	15µM*	-82*	16µM*	16µM*	16%
O=C(NCc1ccco1)C(c1ccncc1)N(C(=O)Cc1cccs1)c1ccccc1 (stereo not given)	-17%	-17%	-15	10%	9%	4%
CC(Nc1nc(-c2ccccc2)nc2ccccc12)c1ccccc1 (stereo not given)	?	?	-23	?	-17%	?
Cc1c(/C=N\NC(=O)C2COc3ccccc3O2)c2ccccc2n1C (stereo not given)	0.92µM*	0.73µM*	3	0.65µM*	0.65µM*	1%
C=CCN(CC=C)C(=S)NC(=O)/C=C/c1ccc(C)cc1	?	-16%	3	13%	-1%	6%
COc1ncc2nc(-c3ccc(Cl)cc3)c(=O)n(Cc3cccs3)c2n1	-23%	-8%	.	.	.	.
COc1ccccc1N1CCN(S(=O)(=O)c2ccc(F)c(C(=O)Nc3ccc(C)c(F)c3)c2)CC1	?	16µM*	.	.	.	.
CCOC(=O)c1ccc(NC(=O)c2c(C)[nH]c(C(=O)OCC)c2C)cc1	-14%	-9%	0	3%	-19%	-19%
Cc1ccc2nc(Cl)c3cc(C(=O)NCCCN(C)Cc4ccccc4)sc3c2c1	10µM*	?	.	.	.	.
COc1ccccc1-c1cncnc1NCCN1CCOCC1	5.2µM*	7.3µM*	.	.	.	.
CCCCOc1ccc(CN=C(N)N)cc1Cl	1.5µM*	2.3µM*	-74*	?	?	?
Cn1c(NC(=O)C[n+]2cc(-c3ccccc3)n3c2CCC3)cc(=O)n(C)c1=O	-9%	-11%	31	12%	10%	?
Cc1ccc(N(Cc2ccccc2)C(=O)c2ccc(Cl)c(S(=O)(=O)N3CCOCC3)c2)cc1	?	?	-10	3%	-9%	?
CCOC(=O)c1cc2c(=O)n3ccccc3nc2n(Cc2ccco2)c1=NC(=O)c1ccccc1OC	13µM*	16µM*	?	-5%	-8%	?
CCOc1ccc(N(CC(=O)NCc2ccco2)C(=O)CCC(=O)Nc2ccccn2)cc1	-24%	-2%	-10	5%	0%	0%
Cc1ccc(S(=O)(=O)NCC(NCc2ccc(F)cc2)c2ccccc2)cc1 (stereo not given)	?	?	2	0%	3%	3%
CCCc1[nH]nc2c1C(c1ccccc1OCC)C(C#N)=C(N)O2 (stereo not given)	-10%	?	?	-3%	-9%	7%
CCC(C)Sc1ccc([C@@H]2[C@H]3C(=O)N(CC)C(=O)[C@H]3[C@]3(C(=O)OC)CCCCN23)cc1 (stereo not given in full)	16µM*	?	-10	-21%	-30%	-27%
Cc1ccsc1C(=O)N1CCC(N2CCC(C(=O)NCC3CCCO3)CC2)CC1 (stereo not given)	12%	4%	2	4%	7%	0%
Cc1ccccc1-c1cc(-c2ccccc2O)n[nH]1	23µM*	21µM*	-9	?	?	?
COC(=O)c1sc2nc(CSc3ccc(Br)cc3)[nH]c(=O)c2c1C	21µM*	?	35	1%	0%	?
O=C(NCc1cccc(F)c1)c1cccc2c1C(=O)c1ccc(N3CCC(Cc4ccccc4)CC3)cc1S2(=O)=O	?	-10%	-4	27%	0%	1%
Cc1ccnc(Nc2nc3ccccc3o2)n1	21µM*	?	2	?	?	?
Clc1ccc(N=C2SCC3CCCCN23)cc1 (stereo not given)	-26%	-20%	-4	12%	1%	?
SMILES	DT40 TDP1 no CPT	TDP1 cell CPT	IL-1B inflam inh	HT1080NT lethal	HT1080 IDH1KD tx	ELG1 repair inh
Cc1ccc(C(=O)N(C)Cc2nc3ccccc3c(=O)[nH]2)cc1NC(=O)c1ccco1	-17%	-2%	26	-7%	-3%	-14%
Cc1sc(NC(=O)c2ccccc2F)c(CN2CCCCC2C)c1C (stereo not given)	12µM*	18µM*	1	8%	11%	?
CCOC(=O)/C(C#N)=C/c1cc(C)n(-c2ccc(Br)cc2)c1C	.	.	.	.	.	21%
Cc1ccc2oc(C(=O)Nc3c(C(=O)c4ccc(C)c(F)c4)oc4ccccc34)cc(=O)c2c1	-6%	1%	.	.	.	.
CCN(CC)c1ccc(S(=O)(=O)N2CCOCC2)cc1NC(=O)COC(=O)/C=C/c1ccco1	26µM*	23µM*	-1	4%	1%	.
Cc1c(C(=O)N(C)c2ccc(Cl)cc2)cnn1-c1ccccc1	4.6µM*	?	-11	-5%	0%	?
NC(Cc1ccc(F)cc1)c1csc(Nc2ccc(C(F)(F)F)cn2)n1 (stereo not given)	9.2µM*	13µM*	-55*	?	?	.
CCCNC(=O)C(Cc1ccccc1)NC(=O)c1ccccn1 (stereo not given)	-20%	-20%	1	3%	17%	16%
CCc1ccc(S(=O)(=O)N(C(=O)c2ccncc2)c2ccc(OC(=O)c3ccncc3)cc2)cc1	?	?	-61*	-13%	-4%	?
CC1(C(=O)NCCc2ccccc2)Cc2c(-c3ccccc3)ccnc2O1 (stereo not given)	?	21µM*	-59*	-19%	?	.
CCNS(=O)(=O)c1ccc(CCC(=O)N2CCc3ccccc3C2)cc1	-27%	-24%	0	8%	1%	-15%
Cc1cc(N2CCCCC2)nc2ccc(NC(=O)CCC(=O)NCCC(C)C)cc12	-27%	-30%	1	-1%	0%	?
CN1/C(=C\C(=O)Nc2cccc(Cl)c2)C(C)(C)c2ccccc21	23µM*	?	-72*	?	?	-12%
OC(CNc1ccccc1)COc1ccc(OCC(O)CNc2ccccc2)cc1 (stereo not given)	8.2µM*	13µM*	-51*	21µM*	21µM*	?
Cc1ccc(NC(=O)Cn2c(=O)ccc3cc(S(=O)(=O)N4CCC(C)CC4)ccc32)cc1C	-60%	?	.	.	.	.
O=C(NC1CC(=O)N(c2cccc(F)c2)C1)c1ccc(Br)o1 (stereo not given)	-25%	?	.	.	.	.
Cc1oc(-c2ccccc2Cl)nc1CS(=O)CC(=O)N1CCN(c2cccc(C(F)(F)F)c2)CC1 (stereo not given)	13µM*	9.2µM*	.	.	.	.
COc1ccc(N2CCN(C(c3cccs3)C(C)NC(=O)c3ccc4c(c3)OCO4)CC2)cc1 (stereo not given)	21µM*	?	8	-10%	-6%	?
Cc1nn(Cc2c(Cl)cccc2Cl)c(C)c1NC(=O)c1cc(C(C)C)on1	21µM*	18µM*	21	?	23µM*	?
